The values that follow come from PubChem BioAssay AID1159580 (chemical genetic matrix, 2015).

About 2,000 (36%) of roughly 5,500 compounds were called active. Inconclusive results (about 18%) are left out. The list shows a part of the results. Values without a mark were called inactive. No stated cut-off is given here; in the data, active means normalized growth mostly below about 0.91 (no sharp cut-off); inconclusive means no clear call, values can overlap the other calls; inactive means mostly above about 0.92.

The nature of this assay: chemical genetic growth profiling, strain panel (AID 1159580).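 Further: tested at 20 µM; growth read once vehicle control cultures reached saturation at 30 °C; 1 = growth at the plate median or of vehicle wells; lower values mean less growth of the strain.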 The note with it: growth OD.
[1] abbreviates: S. cerevisiae deletion strains, locus YAL013W, strain DEP1, hits give low values.
Setting [2] is: S. cerevisiae deletion strains, locus YBR229C, strain ROT2, hits give low values.
[3] abbreviates: S. cerevisiae deletion strains, locus YDL101C, strain DUN1, hits give low values.
The mark [4] stands for this setting: S. cerevisiae deletion strains, locus YDR150W, strain NUM1, hits give low values.
Setting [5] is: S. cerevisiae deletion strains, locus YEL061C, strain CIN8, hits give low values.
[6] abbreviates: S. cerevisiae deletion strains, locus YGR078C, strain PAC10, hits give low values.
Where [7] appears, read: S. cerevisiae deletion strains, locus YHR030C, strain SLT2, hits give low values.
[8] abbreviates: S. cerevisiae deletion strains, locus YHR087W, strain rtc3, hits give low values.
Where [9] appears, read: S. cerevisiae deletion strains, locus YJR043C, strain POL32, hits give low values.
The mark [10] stands for this setting: S. cerevisiae deletion strains, locus YJR075W, strain HOC1, hits give low values.
The mark [11] stands for this setting: S. cerevisiae deletion strains, locus YLR039C, strain RIC1, hits give low values.
[12] abbreviates: S. cerevisiae deletion strains, locus YLR058C, strain SHM2 (second series), hits give low values.
Where [13] appears, read: S. cerevisiae deletion strains, locus YLR085C, strain ARP6, hits give low values.
Setting [14] is: S. cerevisiae deletion strains, locus YLR262C, strain YPT6, hits give low values.
Setting [15] is: S. cerevisiae deletion strains, locus YML094W, strain GIM5, hits give low values.
Where [16] appears, read: S. cerevisiae deletion strains, locus YMR219W, strain ESC1, hits give low values.
[17] abbreviates: S. cerevisiae deletion strains, locus YMR263W, strain SAP30, hits give low values.
The mark [18] stands for this setting: S. cerevisiae deletion strains, locus YMR307W, strain GAS1, hits give low values.
Where [19] appears, read: S. cerevisiae deletion strains, locus YNL153C, strain GIM3, hits give low values.
Where [20] appears, read: S. cerevisiae deletion strains, locus YNL298W, strain CLA4 (second series), hits give low values.
The mark [21] stands for this setting: S. cerevisiae deletion strains, locus YNL322C, strain KRE1, hits give low values.
Setting [22] is: S. cerevisiae deletion strains, locus YNR030W, strain Alg12, hits give low values.
Where [23] appears, read: S. cerevisiae deletion strains, locus YPL055C, strain LGE1, hits give low values.
Where [24] appears, read: S. cerevisiae deletion strains, locus YPL241C, strain CIN2, hits give low values.
The mark [25] stands for this setting: S. cerevisiae deletion strains, locus YPR135W, strain CTF4, hits give low values.
Setting [26] is: S. cerevisiae strains, strain wild type, hits give low values.

For `CC(C)(C)NC(=S)NC1CCN(Cc2ccccc2)CC1`, the normalized growth is, setting by setting: under setting [1], 1.06; under setting [2], 0.997; (S. cerevisiae deletion strains, locus YCL061C, strain MRC1, hits give low values) 1.03; under setting [3], 1.01; (S. cerevisiae deletion strains, locus YDL134C, strain PPH21, hits give low values) 0.994; under setting [4], 0.969. Further, the normalized growth is 1.02 under setting [5]; 1.01 under setting [6]; 1.06 under setting [7]; 0.986 under setting [8]; 0.995 under setting [9]; 0.994 under setting [10]. Further, the normalized growth under setting [11] is 0.994; the normalized growth under setting [12] was 0.983; the normalized growth under setting [13] was 1.03; the normalized growth under setting [14] is 0.985; the normalized growth under setting [15] was 1.02; the normalized growth under setting [16] was 1.01. The normalized growth runs as follows: under setting [17], 0.992; under setting [18], 0.987; under setting [19], 1.01; under setting [20], 1.01; under setting [21], 0.995; under setting [22], 1.03. The normalized growth is, setting by setting: under setting [23], 0.986; under setting [24], 1; under setting [25], 1.16; under setting [26], 0.981.
Consider `c1ccc(CN2CCC3(CCCc4ccccc43)CC2)cc1`, for which the normalized growth (S. cerevisiae deletion strains, locus YAL040C, strain CLN3, hits give low values) was 1.02; the normalized growth (S. cerevisiae deletion strains, locus YCL061C, strain MRC1 (second series), hits give low values) was 0.938 (active); the normalized growth (S. cerevisiae deletion strains, locus YDR363W, strain ESC2, hits give low values) was 0.805 (active); the normalized growth (S. cerevisiae deletion strains, locus YER002W, strain NOP16, hits give low values) was 0.975; the normalized growth under setting [6] is 0.976; the normalized growth under setting [18] was 1. For the same compound, the normalized growth is 0.817 under setting [19]; 0.993 (S. cerevisiae deletion strains, locus YNL175C, strain NOP13, hits give low values); 0.983 (S. cerevisiae deletion strains, locus YNL197C, strain WHI3, hits give low values); 1.01 (S. cerevisiae deletion strains, locus YNL224C, strain SQS1, hits give low values); 0.874 (S. cerevisiae deletion strains, locus YOR083W, strain WHI5 (second series), hits give low values); 0.854 (active) under setting [23]. For the same compound, the normalized growth under setting [24] is 0.955.
On to `O=C1NC2(CCN(Cc3ccccc3)CC2)Oc2ccccc21`, for which the normalized growth reads like this: under setting [1], 0.999; under setting [2], 0.993; under setting [3], 0.949; under setting [4], 0.993; under setting [5], 1.02; under setting [6], 0.98. Moreover, the normalized growth reads like this: (S. cerevisiae deletion strains, locus YGR229C, strain SMI1, hits give low values) 0.995; under setting [7], 1.04; under setting [8], 0.968; under setting [9], 1; under setting [10], 0.985; (S. cerevisiae deletion strains, locus YKL190W, strain CNB1, hits give low values) 0.988. In addition, the normalized growth runs as follows: under setting [11], 0.984; under setting [12], 0.972; under setting [13], 1.14; under setting [14], 0.992; under setting [15], 1; under setting [16], 0.995. Besides, the normalized growth under setting [17] is 1.03; the normalized growth under setting [19] is 0.997; the normalized growth under setting [20] is 0.955; the normalized growth under setting [21] is 0.997; the normalized growth under setting [22] is 0.975; the normalized growth (S. cerevisiae deletion strains, locus YOL006C, strain TOP1, hits give low values) was 0.918. The normalized growth is, setting by setting: under setting [23], 0.997; under setting [24], 1.1; under setting [25], 0.834; under setting [26], 0.983.
